# Screening results as filed in PubChem BioAssay.
# The list is not random: actives were taken first. Their share in the collection is about 21%.
# MRP-1 activ: H69AR viability gain despite doxorubicin, primary screen, MRP-1 activator project, H69AR cells, CellTiter-Glo. viability increase, % at 10 µM. viability rescue. 140,000 tested, 0.61% active;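 active = viability gain under doxorubicin at or above a set limit, the compound median plus 3 SD, cut at about 4.7% in these data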;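 also: MRP-1 overexpressing cells given doxorubicin 25 µM after compound pretreatment; 18-22 h compound pretreatment then 72 h with doxorubicin before readout; 0% = doxorubicin-only wells and 100% = vehicle-treated cells without doxorubicin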
# CYP2C19 act: human CYP2C19 activators, primary screen, biochemical, luminescence. Cytochrome P450 2C19 (Homo sapiens), P33261. recombinant CYP2C19, luciferin-H EGE luminescence; hits give high values; 0 = fully inhibited enzyme, 1 = untreated enzyme. activation factor at 5 µM. 96,000 tested, under 10 active. AID 1025, 2008;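 active = activation factor of at least 2 at 5 µM in the primary screen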;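 also: 0 = wells with 2.5 mM tranylcypromine and 1 = vehicle-only wells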
# CYP2C9 act: human CYP2C9 activators, primary screen, biochemical, luminescence; recombinant CYP2C9, luciferin-H conversion; hits give high values; factor 1 = untreated enzyme, 0 = blocked; activation factor at 5 µM; 96,000 tested, 1.4% active;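 active = activation factor of 2 or more for CYP2C9 at a 5 µM dose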;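 also: 0 = sulfaphenazole-blocked wells and 1 = vehicle-only wells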
# Target sequence (P11712 whole entry, looked up): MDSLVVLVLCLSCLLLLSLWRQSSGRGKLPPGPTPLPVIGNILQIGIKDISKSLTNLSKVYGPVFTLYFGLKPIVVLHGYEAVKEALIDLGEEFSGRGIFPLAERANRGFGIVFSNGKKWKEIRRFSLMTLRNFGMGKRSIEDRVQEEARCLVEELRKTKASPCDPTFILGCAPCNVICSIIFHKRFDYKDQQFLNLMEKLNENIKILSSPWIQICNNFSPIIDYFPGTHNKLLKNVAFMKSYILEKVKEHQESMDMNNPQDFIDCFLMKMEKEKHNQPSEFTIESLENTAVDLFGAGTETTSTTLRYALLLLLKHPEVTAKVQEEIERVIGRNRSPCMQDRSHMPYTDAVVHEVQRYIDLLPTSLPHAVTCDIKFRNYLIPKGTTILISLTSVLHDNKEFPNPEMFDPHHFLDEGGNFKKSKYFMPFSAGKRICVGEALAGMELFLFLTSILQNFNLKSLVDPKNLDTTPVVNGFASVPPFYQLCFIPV
# CYP2C9 inhib: blockers of cytochrome P450 2C9 activity – biochemical, luminescence, ADME assay, primary screen; CYP2C9 Supersomes, luciferin-H conversion; inhibition, % at 5 µM; 96,000 tested, 20% active; P11712; AID 777, 2007;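 active = blocking of liver enzyme CYP2C9 beyond about 50% at 5 µM, limit read from the data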
# MRP reversal: reversal of MRP1-mediated doxorubicin resistance, primary screen, H69AR cells, doxorubicin co-treatment; H69AR cells + 2 uM doxorubicin, CellTiter-Glo, 72 h; differential viability (reversal), % at 10 µM; 85,000 tested, 0.04% active;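 active = viability drop by adding the cancer drug above about 55%, with treated viability meeting a 40% cutoff, limit read from the data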;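 also: viability without doxorubicin minus viability with 2 µM doxorubicin for each compound; larger differential means the compound sensitizes cells more to doxorubicin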
# CYP2C19 inh: blockers of cytochrome P450 2C19 activity – biochemical, luminescence, ADME assay, primary screen; P33261; CYP2C19 Supersomes, luciferin-H EGE luminescence, 30 min; inhibition, % at 5 µM; 96,000 tested, 21% active; AID 778, 2007;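 active = CYP2C19 inhibition above a set limit at 5 µM in the primary screen, cut at about 50% in these data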;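 also: plate controls were negative control wells for no effect and 2.5 mM tranylcypromine positive control for full effect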
# An asterisk follows results filed as active; x = no result shown.
SMILES,MRP-1 activ,CYP2C19 act,CYP2C9 act,CYP2C9 inhib,MRP reversal,CYP2C19 inh
CCOC(=O)C1CCN(C(=O)Nc2ccc3nc(-c4ccco4)c(-c4ccco4)nc3c2)CC1,-2.2,0.3,0.2,75.3*,-10.8,71.0*
COc1cccc(C(=O)Nc2ccc(-c3nnc(-c4ccco4)o3)cc2)c1,-1.0,0.3,0.6,43.0,x,65.2*
CC(C)(C)NS(=O)(=O)c1ccc(CCC(=O)NCc2ccco2)cc1,-2.0,0.7,0.3,67.1*,-9.1,33.6
O=C(CCc1ccc(S(=O)(=O)NCc2ccccc2)cc1)NCc1ccc2c(c1)OCO2,-0.1,0.4,0.2,76.2*,7.9,56.0*
CCOCCCNS(=O)(=O)c1ccccc1,0.3,0.4,1,1.1,9.2,60.4*
Cc1cc(C)nc(Sc2nc(Cl)nc(N(c3ccccc3)c3ccccc3)n2)n1,-2.4,0.3,0.5,51.6*,x,66.8*
CC(C)Oc1ccc(Br)cc1/C=N\NC(N)=S,-3.6,x,x,x,x,x
COc1ccccc1-c1nnc(SCc2ccccn2)n1C,-0.1,0.7,1.5,-52.9,-9.9,34.3
COc1cc(C(=O)Nc2nnc(CC(=O)N3CCOCC3)s2)cc(OC)c1OC,-0.2,1.1,0.8,18.8,-7.0,-6.2
Cc1cc(C(=O)CSc2nnc(-c3ccco3)o2)c(C)n1-c1ccc2c(c1)OCCO2,-1.8,0.9,0.5,46.9,-3.5,13.1
Cc1ccc(-n2nnnc2SCc2nnc(-c3ccccc3Br)o2)c(C)c1,-1.4,0.3,0.4,56.1*,17.1,66.1*
CC(=O)OC(C(=O)Nc1ccccc1)C(C)S(=O)(=O)c1ccccc1 (stereo unspecified),-0.9,0.3,0.7,32.2,19.0,65.4*
CC(C)(C)C(=O)NC(=S)Nc1cc(C(F)(F)F)ccc1N1CCOCC1,-1.1,0,0.1,93.7*,x,95.9*
Clc1cccc(-c2ccc(C=Nc3ccc(N4CCOCC4)cc3)o2)c1,1.6,x,x,x,x,x
O=C(O)CCC(=O)N1CCN(c2ccccn2)CC1,-0.1,1,1,-0.8,-7.9,0.9
Cc1ccc(C)c(NC(=O)CCC(=O)OC(C(=O)c2ccccc2)c2ccccc2)c1 (stereo unspecified),-2.9,1,1,2.0,x,1.0
Cc1ccccc1C(=O)N1CCN(c2ccc([N+](=O)[O-])c(N3CCOCC3)c2)CC1,-0.3,0.5,0.4,58.7*,x,54.6*
COc1ccccc1-c1nnc(SCC(=O)NCc2c(C)c(Cl)cc(C(C)C)c2O)o1,-1.0,0.6,3*,-201.4,x,36.2
COc1ccc(Cl)cc1NC(=O)COC(=O)c1cc(NS(=O)(=O)c2cccs2)ccc1O,-2.5,x,x,x,x,x
COc1cc(S(=O)(=O)N2CCN=C2c2ccccc2)ccc1F,-1.1,0.3,1.1,-10.5,-25.8,74.3*
COc1ccc(Br)cc1/C=c1\sc2nc(-c3ccco3)nn2c1=O,x,0.4,0.4,60.7*,0.5,62.1*
Cc1csc(NC(=O)CSc2ncnc3c2cnn3-c2ccccc2Cl)n1,-4.9,0.1,0.1,90.0*,3.6,89.5*
CC(Oc1ccccc1)C(=O)N1CCCc2ccccc21 (stereo unspecified),-1.2,0.1,0.4,55.5*,-15.2,90.8*
COC(=O)c1ccc(N2CCOCC2)c(F)c1,0.3,0.6,0.6,42.1,-4.7,36.3
COc1cc2c(cc1OC)CN(Cc1cc(=O)oc3cc(C)c(C)cc13)CC2,-4.2,x,x,x,x,x
SMILES,MRP-1 activ,CYP2C19 act,CYP2C9 act,CYP2C9 inhib,MRP reversal,CYP2C19 inh
O=C(O)c1cc([N+](=O)[O-])c(N2CCCC2)c([N+](=O)[O-])c1,1.9,x,x,x,x,x
Cc1cc2nc(C)n(CCCNC(=O)Nc3ccc(F)cc3)c2cc1C,-1.2,0.7,0.4,60.1*,18.5,29.8
CSc1ccc(Cl)c(C(=O)NCc2ccco2)c1,-0.7,0.7,1.1,-11.7,-0.5,35.0
O=C(Cn1c(=O)oc2cc(S(=O)(=O)N3CCCCCC3)ccc21)NC1CCCCC1,-3.2,1,0.9,12.0,11.4,1.8
CCCSc1nnc(-c2c[nH]c3ccccc23)n1C,-2.0,0.2,0.9,8.3,0.1,75.8*
O=C(c1ccco1)N1CCN(C(c2cccs2)c2sc3ncnn3c2O)CC1 (stereo unspecified),-0.5,0.5,0.6,43.5,14.4,52.0*
CC(=O)Nc1ccccc1OCc1nnc(-c2cccs2)o1,-0.2,0.8,0.6,35.9,17.2,24.2
Cc1ccc(NC(=O)CC(C(=O)O)c2ccccc2)cc1 (stereo unspecified),0.4,x,x,x,x,x
O=C(Cn1nc(-c2ccccc2)ccc1=O)NCCN1CCN(Cc2ccccc2)CC1,-2.3,0.2,0.9,7.6,7.0,84.2*
COC(=O)c1cccnc1-n1c(=O)c2cccnc2n(Cc2cccc(OC)c2)c1=O,-2.3,0.2,0.6,43.1,8.9,77.5*
Cc1ccc(Sc2ncnc(N)c2[N+](=O)[O-])cc1,-2.4,x,x,x,x,x
CC(C)(C)C1CCC(C(=O)OCC(=O)c2ccc[nH]2)CC1 (stereo unspecified),1.0,x,x,x,x,x
O=C(Cn1nnc(-c2ccccc2F)n1)Nc1ccc2c(c1)OCO2,-2.3,0.5,0.6,45.0,6.9,47.5
CCc1nc(SCc2ccc(F)cc2)[nH]c(=O)c1C#N,0.0,x,x,x,16.9,x
Fc1ccc(Sc2ccccc2CNC2=NCCN2)cc1,-3.4,x,x,x,x,x
O=C(CSCc1ccccc1Cl)Nc1ccc2c(c1)OCCO2,-0.9,0.7,0.4,59.9*,x,26.2
O=C(c1ccc2c3c(cccc13)CC2)N1CCN(c2ncccn2)CC1,x,x,x,x,4.3,x
Cc1ccnc2c(N3C(=O)C4C5c6ccccc6C(c6ccccc65)C4C3=O)cccc12 (stereo unspecified),-2.6,0.6,0.8,20.5,x,38.2
